In all, about 370,000 compounds went through this assay and about 2,600 (0.7%) were called active. For the sample, actives were picked, then their nearest neighbours and some compounds at random. A number with no mark means an inactive call.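 Rule for the calls: active = inhibition above a per-plate cutoff, mean inhibition of test wells between control levels plus 3 SD (cut at about 38% in these data); inactive = the rest.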
What follows are molecules tested against COUP transcription factor 2 (Homo sapiens) (UniProt P24468) (assay: NR2F2 transcriptional activity inhibitors, primary screen, cell-based, luciferase reporter, HEK293T, luminescence (AID 686940;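 note: cells cotransfected with COUP-TFII expression vector driving the NGFI-A reporter; 0% = median of COUP-TF2 test wells and 100% = reporter-only cells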)). Details: HEK293T NGFI-A luciferase reporter, at 8.6 µM, active compounds read high.
COUP transcription factor 2 (Homo sapiens), sequence (P24468 whole entry, looked up): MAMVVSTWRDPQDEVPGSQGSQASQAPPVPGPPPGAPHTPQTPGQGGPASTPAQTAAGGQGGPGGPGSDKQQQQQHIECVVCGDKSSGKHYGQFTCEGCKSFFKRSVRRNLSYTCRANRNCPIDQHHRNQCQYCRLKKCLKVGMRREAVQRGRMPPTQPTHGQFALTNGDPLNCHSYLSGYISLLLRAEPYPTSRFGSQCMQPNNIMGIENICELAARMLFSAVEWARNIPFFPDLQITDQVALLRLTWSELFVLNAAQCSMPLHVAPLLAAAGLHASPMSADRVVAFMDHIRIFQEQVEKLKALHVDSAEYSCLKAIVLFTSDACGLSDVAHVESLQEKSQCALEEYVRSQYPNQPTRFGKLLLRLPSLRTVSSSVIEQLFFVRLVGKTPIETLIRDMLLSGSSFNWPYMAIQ
`CN(C(=O)c1cccc(NC(=O)Cc2ccc(NC(=O)C3CCN(C(=O)C4CCCCC4)CC3)cc2)c1)C1CCC1` was tested, and the inhibition was -2.15%. Work on `Cc1ccc(S(=O)(=O)NCCC(=O)NC2CCN(Cc3ccccc3)CC2)cc1` yielded an inhibition of 9.92%. Molecule `C=CCOC/C=C/C#CCN(CC=C)Cc1ccc(OC)cc1OC` has an inhibition of -4.38%. `Cc1ccc(F)cc1NC(=O)CSCc1c(C)noc1C` gave an inhibition of 2.99%. With `Cc1ccc(C)c(N2CCN(C(=O)CCCCCn3c(=S)[nH]c4ccc(N5CCOCC5)cc4c3=O)CC2)c1` the inhibition was 44.7% (active). Molecule `Clc1ncn(CCOc2ccccc2)c1Cl` has an inhibition of 6.16%. In the case of `COc1ccccc1CNc1nc(Nc2ccccc2Cl)c2sccc2n1`, the inhibition is reported as 60.3% (active). With `CCC(C)[C@@H](C(=O)OC)N(CCc1cn(Cc2ccccc2)nn1)S(=O)(=O)c1ccccc1Br` (some centres not stated) the inhibition was -9.93%. In the case of `O=C(Nc1ccc(Br)cn1)C1CCN(S(=O)(=O)c2cccs2)CC1`, the inhibition is reported as 48.1% (active). `O=C(c1ccccc1)c1ccc(-c2ccccc2C(=O)NC2CCCCN(Cc3ccc(Cl)cc3)C2=O)cc1` (configuration not stated) was tested, and the inhibition was -10.4%. `CC(C)Nc1nc(NCCOc2ccccc2Cl)c2sccc2n1` showed an inhibition of 19.2%. `CC(C)CNc1cccc2c1S(=O)(=O)N(Cc1cn(Cc3ccc(Cl)cc3)nn1)Cc1ccccc1O2` gave an inhibition of 5.91%. In the case of `COC(=O)[C@@]12CCCCC3=C1N(CCC3)C(=O)[C@H]2CC(=O)NCc1cccc2ccccc12`, the inhibition is reported as -8.73%. For `O=C1C(=O)N(Cc2ccc(-c3ccsc3)cc2)c2ccc(OC(F)(F)F)cc21`, the inhibition was -43.7%. With `CCn1c(SCC(C)=O)nc2sc3c(c2c1=O)CCCC3` the inhibition was -12%. `CCn1c(CNC(=O)c2cc(OC)c(OC)c(OC)c2)cc2cc(C)ccc21` was tested, and the inhibition was 41.5% (active). In the case of `CC(C)CNS(=O)(=O)CC1NCCc2ccccc21` (configuration not stated), the inhibition is reported as 10.8%. `O=C(Nc1ccccc1)N1CCN(Cc2nc3ccccc3c(=O)[nH]2)CC1` gave an inhibition of 13.6%. In the case of `Cc1cc(C(=O)COC(=O)C2CC2)c(C)n1-c1ccc(F)cc1`, the inhibition is reported as 56.4% (active). `CCCCCc1c(-c2cccc(Br)c2)ncn1CCc1ccccc1OC` showed an inhibition of 6.5%. In the case of `CCn1ccnc1CN(C)C(=O)c1cc(COc2ccc(Cl)cc2OC)on1`, the inhibition is reported as -30.8%. `Cc1cc(NS(=O)(=O)c2ccc(NC(=O)CSc3nnc(-c4ccc(C(C)(C)C)cc4)n3Cc3ccco3)cc2)nc(C)n1` gave an inhibition of 1.48%. For `COC(=O)C[C@@H]1CC[C@@H]2[C@H](COc3ccc(NC(=O)c4cccc(F)c4)cc3C(=O)N2C)O1`, the inhibition was -0.62%. In the case of `Clc1ccc(-n2c(SC/C=C/c3ccccc3)nnc2-c2ccco2)cc1`, the inhibition is reported as 13.9%. In the case of `COc1cccc(CNc2nc(NCc3ccccc3OC)nc3ccsc23)c1`, the inhibition is reported as 39.1% (active). `O=C(NCC1CCCO1)c1ccc(S(=O)(=O)Nc2ccc(F)cc2)cc1` (configuration not stated) showed an inhibition of -7.6%. Molecule `N#Cc1ccc(C2=CC(=O)C[C@H](c3ccc(Cl)cc3)C2)cc1` has an inhibition of 17.5%. Molecule `CCCCNC(=O)C[C@@H]1C(=O)N(CCc2ccc(Cl)cc2)C2=CCCC[C@]21C(=O)OCC` has an inhibition of 15.3%. Work on `COC(=O)C1CN(CCc2ccccc2)CCS(=O)(=O)N1Cc1cccc(Cl)c1` (configuration not stated) yielded an inhibition of -5.31%. `COC(=O)[C@]12C[C@H](CC(=O)NCCCN3CCCC3=O)C(=O)N(CCc3ccc(OC)c(OC)c3)C1=C[C@H](COCc1ccccc1)O[C@@H]2C` gave an inhibition of -3.72%. `O=C(c1ccco1)N(Cc1nc2ccccc2c(=O)[nH]1)C1CCCC1` showed an inhibition of -0.35%. `N#Cc1ccc(OC[C@@H](O)CN2CCC(C(O)(c3ccccc3)c3ccccc3)CC2)c(F)c1` gave an inhibition of -4.45%. With `CCN(CC)P(=O)(C(NC(=O)OC)C(F)(F)C(F)(F)C(F)(F)C(F)F)N(CC)CC` (configuration not stated) the inhibition was 98.4% (active). With `CC(C)(C)NC(=O)C(c1cccnc1)N(C(=O)c1cnco1)c1ccc(C(C)(C)C)cc1` (configuration not stated) the inhibition was 36.4%. `COc1ccc(CCNC(=O)COC(=O)Cc2cc(OC)c(OC)c(OC)c2)cc1` gave an inhibition of 2.38%. Work on `CC(C)OC(=O)c1sc2nc3c(cc2c1N)C(=O)CCC3` yielded an inhibition of -22.1%. For `CCN(CC)S(=O)(=O)c1ccc(N(C)Cc2cccc(OC)c2OC)nc1`, the inhibition was 1.36%. In the case of `COc1cccc(CNc2ncc(-c3ccccc3)n2C)c1`, the inhibition is reported as -0.1%. `CCn1c(=O)c(=O)[nH]c2c(=O)oc3ccc(S(=O)(=O)Nc4ccc(OC)cc4)cc3c21` gave an inhibition of 4.47%. For `O=C(c1c(F)cccc1F)N1CCN(S(=O)(=O)c2ccc3c(c2)OCCO3)CC1`, the inhibition was 38.1% (active). `COc1ccc(NS(=O)(=O)c2cc(NC(=O)c3ccc(S(=O)(=O)N(C)C)cc3)ccc2N2CCOCC2)cc1` was tested, and the inhibition was 9.06%. Work on `Cc1cc(C(=O)NC2CC(C)(C)Cc3c2cnn3-c2ccccc2)n[nH]1` (configuration not stated) yielded an inhibition of -4.58%. Work on `C[C@@H]1COc2cccc(N3CCCC3)c2S(=O)(=O)N1C` yielded an inhibition of -14.7%. `O=C(NCCC1=CCCCC1)C1CCN(S(=O)(=O)c2ccc(Cl)s2)CC1` showed an inhibition of 8.27%. For `Cc1c(C(C)c2ccccc2O)[nH]c2ccccc12` (configuration not stated), the inhibition was 13.6%. With `Cn1c(CNC(=O)c2ccco2)nnc1SCC(=O)N1CCN(c2ccccc2)CC1` the inhibition was -5.83%. For `CN(c1ccc2nc3ccccc3c(=O)n2n1)C1CCCCC1`, the inhibition was 88.6% (active). In the case of `COC(=O)[C@]1(S(=O)(=O)c2ccccc2)C[C@@H]2ON=C(c3ccc(OC)cc3)[C@@H]2C1`, the inhibition is reported as 3.59%. `CCCc1ccc(-c2csc(NC(=O)Cc3cccs3)n2)cc1` was tested, and the inhibition was 42.5% (active). `COc1cc(CCC(=O)Nc2ccncc2Cl)cc(OC)c1OC` showed an inhibition of -12.9%. In the case of `O=C1NC[C@H](CCCCN2C[C@H](Cc3ccc(O)cc3)N(CCc3ccccc3)C(=O)C2=O)N(CCc2ccccc2)C1=O`, the inhibition is reported as -1.56%. `CCC(c1ccc(NC(=O)OC(C)(C)C)cc1)c1cc(OC)cc(OC)c1` (configuration not stated) was tested, and the inhibition was 20%. For `CCOC(=O)C1=C(CC)Nc2ccccc2N=C1N`, the inhibition was -4.65%. In the case of `CCn1c2ccccc2c2cc(NC(=O)CSc3nnc(-c4ccccc4)n3-c3ccc(C)cc3)ccc21`, the inhibition is reported as 22.1%. With `N#C[C@]1(S(=O)(=O)c2ccccc2)C[C@@H]2ON=C(c3cccc(Br)c3)[C@@H]2C1` the inhibition was 52.9% (active). In the case of `COC(=O)[C@H](C(C)C)N1CCc2nnn(Cc3ccc(C)cc3)c2-c2ccccc2S1(=O)=O`, the inhibition is reported as 7%. Molecule `COc1ccc(C2Nc3ccccc3C(=O)N2Cc2cccs2)cc1COc1c(C)cccc1C` (configuration not stated) has an inhibition of 14%.
